Bioassay records deposited in PubChem by several laboratories.
CYP2C9 inh: inhibitors of human CYP2C9; CYP2C9 Supersomes, luciferin-H conversion, luminescence; inhibition, % at 5 µM; P11712; hit rate 20% among 96,000; AID 777;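 active means blocking of liver enzyme CYP2C9 beyond about 50% at 5 µM, limit read from the data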
CYP2C9 activ: activators of human CYP2C9 | P11712 | AID 1024 | hit rate 1.4% among 96,000 | recombinant CYP2C9, luciferin-H conversion, luminescence; hits give high values; factor 1 = untreated enzyme, 0 = blocked | activation factor at 5 µM;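 active means activation factor of 2 or more for CYP2C9 at a 5 µM dose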;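 further: 0 = sulfaphenazole-blocked wells and 1 = vehicle-only wells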
Cav3 T inh: blocks human Cav3.2 T-type calcium channel; Cav3.2-expressing cells, Fluo-4 calcium fluorescence FDSS; hits give low values; O95180; hit rate 4% among 100,000; B-score at 10 µM;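 active means single-dose well whose peak fluorescence ratio is a statistical outlier from its plate by either plate-standardised score or position-corrected B-score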
Target sequence (O95180 whole entry, looked up): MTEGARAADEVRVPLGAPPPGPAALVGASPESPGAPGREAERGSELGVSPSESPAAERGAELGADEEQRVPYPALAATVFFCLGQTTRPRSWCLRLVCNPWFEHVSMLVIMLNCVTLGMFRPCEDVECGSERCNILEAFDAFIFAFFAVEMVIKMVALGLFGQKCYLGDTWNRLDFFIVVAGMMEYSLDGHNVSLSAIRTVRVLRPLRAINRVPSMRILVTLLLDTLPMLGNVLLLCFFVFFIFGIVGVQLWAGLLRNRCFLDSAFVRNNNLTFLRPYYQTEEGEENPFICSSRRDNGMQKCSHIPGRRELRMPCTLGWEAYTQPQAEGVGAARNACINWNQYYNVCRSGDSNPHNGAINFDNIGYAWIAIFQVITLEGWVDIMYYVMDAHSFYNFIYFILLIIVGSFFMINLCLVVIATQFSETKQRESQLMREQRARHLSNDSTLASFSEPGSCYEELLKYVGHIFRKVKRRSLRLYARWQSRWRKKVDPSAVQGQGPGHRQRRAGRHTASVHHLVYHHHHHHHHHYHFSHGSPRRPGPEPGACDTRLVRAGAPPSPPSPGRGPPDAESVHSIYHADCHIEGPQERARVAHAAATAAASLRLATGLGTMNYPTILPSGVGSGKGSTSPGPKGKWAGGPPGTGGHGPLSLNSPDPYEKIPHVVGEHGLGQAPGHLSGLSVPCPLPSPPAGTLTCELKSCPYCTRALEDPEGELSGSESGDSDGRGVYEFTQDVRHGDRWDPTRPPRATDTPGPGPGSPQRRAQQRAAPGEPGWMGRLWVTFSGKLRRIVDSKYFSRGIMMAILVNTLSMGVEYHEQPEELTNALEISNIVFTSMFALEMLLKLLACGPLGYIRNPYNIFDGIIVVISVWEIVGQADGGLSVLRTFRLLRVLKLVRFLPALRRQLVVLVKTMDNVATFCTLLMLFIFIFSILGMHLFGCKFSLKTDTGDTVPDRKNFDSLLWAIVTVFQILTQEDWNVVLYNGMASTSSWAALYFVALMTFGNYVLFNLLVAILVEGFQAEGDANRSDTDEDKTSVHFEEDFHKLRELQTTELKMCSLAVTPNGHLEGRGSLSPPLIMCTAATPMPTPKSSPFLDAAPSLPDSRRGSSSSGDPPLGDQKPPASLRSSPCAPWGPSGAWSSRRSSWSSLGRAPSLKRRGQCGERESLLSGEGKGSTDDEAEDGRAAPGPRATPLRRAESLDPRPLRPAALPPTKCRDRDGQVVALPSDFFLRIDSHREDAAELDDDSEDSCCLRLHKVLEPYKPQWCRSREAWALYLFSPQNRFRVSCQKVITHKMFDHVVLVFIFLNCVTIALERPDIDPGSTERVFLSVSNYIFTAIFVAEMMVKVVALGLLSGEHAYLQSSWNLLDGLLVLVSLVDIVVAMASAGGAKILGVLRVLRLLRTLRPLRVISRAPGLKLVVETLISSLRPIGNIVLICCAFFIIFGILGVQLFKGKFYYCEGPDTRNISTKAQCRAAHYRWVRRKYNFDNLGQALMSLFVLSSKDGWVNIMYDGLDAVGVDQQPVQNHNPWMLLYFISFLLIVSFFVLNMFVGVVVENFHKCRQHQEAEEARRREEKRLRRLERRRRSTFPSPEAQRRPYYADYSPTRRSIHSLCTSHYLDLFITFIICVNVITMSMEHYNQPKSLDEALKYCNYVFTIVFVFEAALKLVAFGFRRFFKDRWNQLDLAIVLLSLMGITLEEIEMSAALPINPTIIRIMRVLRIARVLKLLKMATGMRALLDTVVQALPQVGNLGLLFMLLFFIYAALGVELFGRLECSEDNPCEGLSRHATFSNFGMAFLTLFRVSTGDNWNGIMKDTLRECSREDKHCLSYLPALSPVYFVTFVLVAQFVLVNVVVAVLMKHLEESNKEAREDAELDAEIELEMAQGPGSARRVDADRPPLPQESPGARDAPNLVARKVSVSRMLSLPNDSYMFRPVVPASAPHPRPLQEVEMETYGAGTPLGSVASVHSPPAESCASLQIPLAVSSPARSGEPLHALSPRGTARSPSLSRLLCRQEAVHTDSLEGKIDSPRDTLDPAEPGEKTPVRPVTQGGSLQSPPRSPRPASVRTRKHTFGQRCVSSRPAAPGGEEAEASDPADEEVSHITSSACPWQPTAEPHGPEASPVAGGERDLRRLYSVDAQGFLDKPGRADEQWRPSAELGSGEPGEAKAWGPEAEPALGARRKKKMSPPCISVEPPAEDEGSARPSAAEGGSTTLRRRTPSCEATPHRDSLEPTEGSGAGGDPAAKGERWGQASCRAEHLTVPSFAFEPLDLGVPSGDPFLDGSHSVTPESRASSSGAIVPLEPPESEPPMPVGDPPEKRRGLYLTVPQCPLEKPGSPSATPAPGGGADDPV
CYP2C19 inhib: human CYP2C19 inhibition; P33261; CYP2C19 Supersomes, luciferin-H EGE luminescence, 30 min; inhibition, % at 5 µM; hit rate 21% among 96,000;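 active means CYP2C19 inhibition above a set limit at 5 µM in the primary screen, cut at about 50% in these data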;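 further: plate controls were negative control wells for no effect and 2.5 mM tranylcypromine positive control for full effect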
CYP2C19 activ: cytochrome P450 2C19 (human) activation. P33261. recombinant CYP2C19, luciferin-H EGE luminescence; hits give high values; 0 = fully inhibited enzyme, 1 = untreated enzyme. activation factor at 5 µM. 96,000 tested, under 10 active;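 active means activation factor of at least 2 at 5 µM in the primary screen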;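 further: 0 = wells with 2.5 mM tranylcypromine and 1 = vehicle-only wells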
* hit, by the source's call. Shown are actives, neighbours in structure and some others; about 27% of the full set was active somewhere.

`O=C(O)C1CCCN1S(=O)(=O)c1ccccc1` (centres undefined) gave Cav3 T inh -0.52.
For O=C(CC1C(=O)N(c2ccc(Cl)cc2)C(=S)N1CCc1ccncc1)Nc1ccc(F)cc1 (centres undefined) the results were CYP2C9 inh 95*, CYP2C9 activ 0, Cav3 T inh 0.66, CYP2C19 inhib 85* and CYP2C19 activ 0.2.
Screening O=C(CSc1n[nH]c(-c2ccco2)n1)N1c2ccccc2Sc2ccccc21 returned CYP2C9 inh 52*, CYP2C9 activ 0.5, Cav3 T inh -2.4, CYP2C19 inhib 48 and CYP2C19 activ 0.5.
For Cc1nc2c(C#N)c[nH]n2c(=O)c1Cc1ccccc1 the results were CYP2C9 inh 63*, CYP2C9 activ 0.4, Cav3 T inh 1.3, CYP2C19 inhib 13 and CYP2C19 activ 0.9.
For c1ccc(CN2CCN(c3nc(-c4ccccc4)nc(-n4ccnc4)n3)CC2)cc1 the results were CYP2C9 inh 57*, CYP2C9 activ 0.4, Cav3 T inh -0.037, CYP2C19 inhib 34 and CYP2C19 activ 0.7.
`Cn1c(N/N=C/c2ccccc2)nc2sc3c(c2c1=O)CCC3` gave CYP2C9 inh -3, CYP2C9 activ 1, Cav3 T inh 1.1, CYP2C19 inhib -14 and CYP2C19 activ 1.1.
`Cc1ccc(-c2nc3ncccn3c2NC2CCCC2)o1` gave CYP2C9 inh 1, CYP2C9 activ 1, Cav3 T inh 0.23, CYP2C19 inhib 3 and CYP2C19 activ 1.
Screening Cc1cccc(C(=O)O/N=C/c2c(N3CCOCC3)n(C)c3ccccc23)c1 returned CYP2C9 inh 85*, CYP2C9 activ 0.1, Cav3 T inh -0.4, CYP2C19 inhib 31 and CYP2C19 activ 0.7.
For CCOc1ccccc1NC(=O)CSc1nnc(Cc2cccn2C)n1-c1ccc(F)cc1 the results were CYP2C9 inh 28, CYP2C9 activ 0.7, Cav3 T inh -9.3*, CYP2C19 inhib 9 and CYP2C19 activ 0.9.
For O=C(Nc1cccc(C(F)(F)F)c1)c1cccnc1N1CCN(CCO)CC1 the results were CYP2C9 inh -4, CYP2C9 activ 1, Cav3 T inh 0.9, CYP2C19 inhib 11 and CYP2C19 activ 0.9.
`CCOc1cc(CNCCO)cc(Br)c1OCc1ccc(Cl)cc1` gave CYP2C9 inh 14, CYP2C9 activ 0.9, CYP2C19 inhib 78* and CYP2C19 activ 0.2.
For COc1cccc(CNC(=O)C2CCCN(S(=O)(=O)c3cccc4nonc34)C2)c1 (centres undefined) the results were CYP2C9 inh 28, CYP2C9 activ 0.7, Cav3 T inh 0.56, CYP2C19 inhib 11 and CYP2C19 activ 0.9.
Cc1cccc(N(CC(=O)Nc2c(C)n(C)n(-c3ccccc3)c2=O)S(C)(=O)=O)c1 was read as CYP2C9 inh 34, CYP2C9 activ 0.7, CYP2C19 inhib 18 and CYP2C19 activ 0.8.
O=C(Cc1c(O)c2ccccc2[nH]c1=O)NC1CCCCCCC1 was read as CYP2C9 inh 11, CYP2C9 activ 0.9, Cav3 T inh 0.45, CYP2C19 inhib 9 and CYP2C19 activ 0.9.
Screening CCOC(=O)Cc1csc(NC(=O)c2cnc3scc(C)n3c2=O)n1 returned Cav3 T inh -0.38.
`COCCNC(=O)COc1ccc(C)cc1C` gave CYP2C9 inh 9, CYP2C9 activ 0.9, Cav3 T inh 1.2, CYP2C19 inhib 67* and CYP2C19 activ 0.3.
For COc1cccc(NC(=O)Cn2c(=O)c3c(ncn3Cc3ccccc3)n(Cc3ccccc3)c2=O)c1 the results were CYP2C9 inh -6, CYP2C9 activ 1.1, Cav3 T inh -0.15, CYP2C19 inhib 6 and CYP2C19 activ 0.9.
Screening Cc1cc(NC2CCCCC2)nc(-c2ccccc2O)n1 returned CYP2C9 inh 57*, CYP2C9 activ 0.4, Cav3 T inh -1.5, CYP2C19 inhib 7 and CYP2C19 activ 0.9.
Screening O=C1c2ccccc2C(Nc2ccc(F)c(Cl)c2)N1Cc1ccco1 (centres undefined) returned CYP2C9 inh 40, CYP2C9 activ 0.6, Cav3 T inh -6*, CYP2C19 inhib 66* and CYP2C19 activ 0.3.
For COC(=O)C1(CCSC)NC(c2ccccc2OC)C2C(=O)N(C)C(=O)C21 (centres undefined) the results were CYP2C9 inh 40, CYP2C9 activ 0.6, Cav3 T inh 0.41, CYP2C19 inhib -3 and CYP2C19 activ 1.
`O=C(Nc1ccccc1C(=O)N1CCCCC1)C1CCCCC1` gave CYP2C9 inh 56*, CYP2C9 activ 0.4, Cav3 T inh 0.79, CYP2C19 inhib 6 and CYP2C19 activ 0.9.
For CCOC(=O)N1CCC(NC(=O)Cn2c3c(c(-c4ccccc4Cl)cc2=O)CCC3)CC1 the results were CYP2C9 inh 54*, CYP2C9 activ 0.5, Cav3 T inh -0.27, CYP2C19 inhib 46 and CYP2C19 activ 0.5.
O=S1(=O)Nc2c(ccc3cccnc23)-c2ccccc21 was read as CYP2C9 inh 65*, CYP2C9 activ 0.4, Cav3 T inh 1.6, CYP2C19 inhib 4 and CYP2C19 activ 1.
`CN1C(=O)c2oc3ccc(Br)cc3c(=O)c2C1c1ccncc1` (centres undefined) gave CYP2C9 inh 44, CYP2C9 activ 0.6, CYP2C19 inhib 18 and CYP2C19 activ 0.8.
`Cn1cccc1C(=O)NC(=O)COC(=O)c1ccc(O)cc1` gave CYP2C9 inh -313, CYP2C9 activ 4.1*, Cav3 T inh 0.077, CYP2C19 inhib 4 and CYP2C19 activ 1.
Cc1cc(NC(=O)CCCC(=O)N(CC(=O)NCCc2ccccc2)Cc2ccc(F)cc2)no1 was read as CYP2C9 inh 27, CYP2C9 activ 0.7, Cav3 T inh 0.006, CYP2C19 inhib 25 and CYP2C19 activ 0.7.
Screening CCNc1nc(SC)nc(N(C#N)CC(=O)OC)n1 returned CYP2C9 inh -26, CYP2C9 activ 1.3, Cav3 T inh 0.17, CYP2C19 inhib 3 and CYP2C19 activ 1.
`COc1cc(C(=O)NCCC(=O)NCCN2CCOCC2)cc(OC)c1OC` gave CYP2C9 inh -1, CYP2C9 activ 1, Cav3 T inh 0.16, CYP2C19 inhib -12 and CYP2C19 activ 1.1.
For COc1ccc(NC(=O)CSc2nc(C)cc(C)n2)cc1 the results were CYP2C9 inh -3, CYP2C9 activ 1, Cav3 T inh 0.12, CYP2C19 inhib 87* and CYP2C19 activ 0.1.
`CN(Cc1ccccc1)S(=O)(=O)c1ccc(NS(C)(=O)=O)cc1` gave CYP2C9 inh 41, CYP2C9 activ 0.6, Cav3 T inh 0.0073, CYP2C19 inhib 16 and CYP2C19 activ 0.8.
Screening CC(=O)c1c(C)cc(C)c(CSc2nnc(-c3ccco3)o2)c1C returned CYP2C9 inh 51*, CYP2C9 activ 0.5, Cav3 T inh -3.5, CYP2C19 inhib 45 and CYP2C19 activ 0.5.
For CC(Nc1n[nH]c(=S)[nH]c1=O)C(=O)OCc1ccccc1 (centres undefined) the results were CYP2C9 inh 90*, CYP2C9 activ 0.1, Cav3 T inh 0.81, CYP2C19 inhib 11 and CYP2C19 activ 0.9.
Screening Cc1ccc(C)c(SCc2noc(C(=O)NCC3CCCO3)c2C(=O)O)c1 (centres undefined) returned CYP2C9 inh 13, CYP2C9 activ 0.9, Cav3 T inh 0.82, CYP2C19 inhib 16 and CYP2C19 activ 0.8.
